High-throughput results as filed in PubChem.
Hits are enriched below; roughly 18% of the tested compounds scored in any of these assays.
Gal4-VP16 FLuc = Gal4-VP16 reporter inhibition counter-screen | Drosophila S2 Gal4-VP16 UAS-luciferase, luminescence, 20 h | Potency, µM (series often up to 53.6 µM), actives largely listed as inhibitors | actives 3.5% (n = 310,000);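 further: Gal4-VP16 expression switched on by copper sulfate through the metallothionein promoter; nearly all actives have a fitted effect of over 50% in size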
IL-1B inflam inh = inflammasome signaling inhibition, IL-1 beta readout; actives 4.7% (n = 360,000); THP-1 LPS/ATP IL-1B secretion, AlphaLISA, 16 h; stronger effect = lower value; activity change, % at 57.5 µM; in the data active means activity change below about -50%; inconclusive means mostly about -30% to -49%
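THP-1 cells pretreated 1 hr with compounds (up to 57.5 uM final), then stimulated with LPS (250 ng/mL final) plus ATP (1.25 mM final); secreted IL-1B measured by AlphaLISA after 16 hr, decreased signal indicating inhibition.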
LDHA inh = LDHA (human) enzyme inhibition | activity change, % (values are at about 110 or 230 µM) | purified LDHA, NADH/diaphorase-resazurin fluorescence; stronger effect = lower value | P00338 | actives 0.15% (n = 480,000) | AID 1347041; in the data active means activity change below about -30%; inconclusive means mostly about -25% to -30%
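Human LDH5 at 2 nM final in Tris HCl pH 7.4 with 0.06 mM NADH and 0.2 mM pyruvate, reacted 5 minutes at room temperature. Remaining NADH coupled via diaphorase/resazurin; resorufin fluorescence read at 0 and 20 minutes, normalized to enzyme-free and DMSO wells.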
RORgamma inh = blocks mouse ROR gamma transcriptional activity; P51450; Drosophila S2 Gal4-RORgamma UAS-luciferase reporter, 20 h; Potency, µM (doses to about 53.6 µM), actives largely listed as inhibitors; actives 5.4% (n = 310,000); further: nearly all actives have a fitted effect of over 60% in size
Target sequence (P51450 whole entry, looked up, the tested form may be a part): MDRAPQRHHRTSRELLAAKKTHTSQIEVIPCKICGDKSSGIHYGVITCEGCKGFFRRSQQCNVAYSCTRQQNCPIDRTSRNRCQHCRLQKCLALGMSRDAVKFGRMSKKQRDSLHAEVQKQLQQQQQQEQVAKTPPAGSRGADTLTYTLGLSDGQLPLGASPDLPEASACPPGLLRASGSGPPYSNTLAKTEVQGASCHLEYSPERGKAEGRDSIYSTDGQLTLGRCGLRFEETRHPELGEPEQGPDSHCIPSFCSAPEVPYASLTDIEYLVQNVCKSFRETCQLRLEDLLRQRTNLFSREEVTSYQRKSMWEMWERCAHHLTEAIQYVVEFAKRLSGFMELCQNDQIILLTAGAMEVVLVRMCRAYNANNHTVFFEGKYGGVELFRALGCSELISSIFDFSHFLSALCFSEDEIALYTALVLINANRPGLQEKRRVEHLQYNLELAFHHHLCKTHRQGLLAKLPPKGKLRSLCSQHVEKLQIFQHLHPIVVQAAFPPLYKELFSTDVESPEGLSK
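Drosophila S2 cells stably expressing Gal4-DBD/mouse RORγ fusion under metallothionein promoter plus UAS-luciferase; compound 1 h, then 700 uM CuSO4 induction for 20 h at ambient temperature; inhibition read as reduced luminescence.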
TDP1 cell noCPT = qHTS for Inhibitors of human tyrosyl-DNA phosphodiesterase 1 (TDP1): qHTS in cells in absence of CPT. DT40 Tdp1-/- hTDP1 cells, no CPT, ATP luminescence, 48 h. Potency, µM (series often up to 46.2 µM), usual class: inhibitors. actives 15% (n = 420,000). AID 686978, 2013; further: nearly all actives have a fitted effect of over 55% in size
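Growth kinetics read by CellTiter-Glo luminescence after ≥48 hr at 37 °C. Cells: DT40 Tdp1-/- stably carrying human TDP1, 400 per well, compound exposure in the absence of CPT (DMSO vehicle).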
DT40 TDP1 CPT = DT40-hTDP1 cell growth loss with CPT; AID 686979; actives 12% (n = 420,000); Potency, µM (top dose mostly 46.2 µM), usual class: inhibitors; chicken DT40 Tdp1-/-;hTDP1 cells + 20 nM CPT, ATP luminescence, 48 h; further: nearly all actives have a fitted effect of over 55% in size
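Cell growth measured by CellTiter-Glo luminescence after a minimum 48 h, 37 C compound exposure with 20 nM CPT in Tdp1-knockout DT40 cells stably expressing hTDP1, seeded 400/well; qHTS titration format.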
Numbers stand for hits; n = inactive; u = inconclusive; x = not tested or not shown. Unless noted, the call rests on the fitted dose curve; in most records, active means well fitted curve in the direction sought with a large enough effect; inconclusive means small, poorly fitted or top-dose-only effect, or another doubt; inactive means no such curve, though single readings can be large; an effect the other way counts as inactive or inconclusive.

SMILES	Gal4-VP16 FLuc	IL-1B inflam inh	LDHA inh	RORgamma inh	TDP1 cell noCPT	DT40 TDP1 CPT
CC(=O)c1c(-c2ccccc2)[nH]c2ccccc12	n	n	n	u	13µM	13µM
C[C@@H](CN1CCC[C@H]1CN1C(N)=NC[C@@H]1Cc1ccccc1)N1C[C@@H](Cc2ccccc2)N(CCc2ccc(Cl)c(Cl)c2)C1=N	x	-66	n	x	u	u
S=C(NCCc1ccc(Cl)cc1)NC1CC1	8.9µM	n	n	2.5µM	n	n
CC(c1cc2ccccc2o1)N(C)S(=O)(=O)c1cccs1 (configuration not stated)	x	x	n	x	x	x
CCC(C(=O)NCc1ccc(OC)c(OC)c1)n1nc(C)c2c(C)n(-c3ccc(C)cc3)nc2c1=O (configuration not stated)	x	x	n	x	23.1µM	16.4µM
O=C(Nc1cc(Cl)cc(Cl)c1)c1cc(S(=O)(=O)N2CCc3ccccc3C2)ccc1F	x	x	n	x	u	u
Cc1ccc(OCCn2nc(C(=O)O)c3ccccc3c2=O)cc1	x	x	n	x	x	x
Cc1ccc(O)c(N=Nc2ccc(S(=O)(=O)N3CCOCC3)cc2)c1	n	n	n	n	n	n
CCN1C(=NCc2cccc(C(F)(F)F)c2)N[C@@H](c2cccc(C(F)(F)F)c2)C(C(=O)OC)=C1C	x	x	n	x	5µM	4.5µM
CCOC(=O)C1=C(COC(=O)CCS(=O)(=O)c2ccc(C)cc2)NC(=O)NC1C (configuration not stated)	x	-80.1	n	x	n	u
COc1cc(/C=C(\C#N)c2ccccn2)ccc1OCc1ccc(Cl)cc1	n	n	n	u	23µM	u
Cc1cccc2c1[nH]c1nc(N/N=C\c3ccco3)nnc12	n	x	x	n	x	x
COc1ccc(-c2c(C#Cc3ccsc3)c3cc(Br)ccc3n2C)cc1	x	n	n	x	21µM	u
N#Cc1ccc(Cn2cnc3ccccc3c2=O)c(F)c1	x	x	n	x	x	x
CCc1ccc(C2=NN(C(=O)OC)C(O)(C(F)(F)F)C2)cc1 (configuration not stated)	u	n	n	11µM	n	n
CC1(C)CC(=O)C(C(=O)/C=C/c2ccco2)C(=O)C1	n	n	n	n	20.6µM	14.6µM
CCc1c(C)sc2c1CCN(C(=O)Nc1ccccc1Cl)C2c1ccc(OC)cc1 (configuration not stated)	x	x	n	x	15µM	u
CCOc1ccc2nc(NC(=O)c3nn(C(C)C)c(=O)c4ccccc34)sc2c1	x	x	n	x	x	x
COc1cccc2sc(N(CCCN(C)C)C(=O)c3ccc(S(=O)(=O)N4CCCc5ccccc54)cc3)nc12	u	-50	n	u	u	u
CN(Cc1ccccc1)C(=O)CSc1nc(-c2ccc(F)cc2)cc(C(F)(F)F)n1	x	x	n	x	14.6µM	20.6µM
O=C(NCCCN1CCOCC1)c1ccc2c(c1)N(Cc1cccc(Cl)c1)C(=O)CS2	n	n	n	n	16µM	u
S=C(NCCCc1ccccc1)Nc1ccccc1Cl	n	u	n	u	n	n
CC(C)(C)C(=O)Nc1ccc(N2CCN(c3ccc(C(F)(F)F)cn3)CC2)nc1	n	n	n	u	1.5µM	u
CCCCc1ccc(-c2csc(-c3nc(-c4ccc(C)cc4)c(C)s3)n2)cc1	x	x	n	x	x	x
COc1cc2cc(CN(Cc3cccs3)C(=S)Nc3ccc(C)cc3)c(=O)[nH]c2cc1OC	u	n	n	n	16.4µM	25.9µM
Cn1c(=O)c2c(nc(NCCO)n2Cc2ccc(F)cc2)n(C)c1=O	x	x	n	x	x	x
Cc1cc(C)nc(N/N=C/c2cccc([N+](=O)[O-])c2)n1	n	n	n	n	n	n
COc1nc(C(=O)NCCCN2CCCC2=O)cc2ccccc12	x	x	n	x	x	x
CC(Sc1nc(CN2CCOCC2)nc2ccccc12)C(=O)c1cccc(Cl)c1 (configuration not stated)	x	x	n	x	x	x
S=C(NCCC(c1ccccc1)c1ccccc1)Nc1cccc(Cl)c1	16µM	n	n	5µM	15µM	u
